TEAD-YAP block: TEAD-YAP interaction inhibition. AID 1259422. inhibition, % at 9.12 µM. HEK-TIYL cells, TEAD-Gal4/YAP UAS-luciferase luminescence. hit rate 1.4% among 640,000; in the data active means inhibition above about 32%;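 further: 0% = median of test compound wells and 100% = reference inhibitor wells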
GPR151 ag: activates the human receptor GPR151 | PathHunter beta-arrestin GPR151 cells, luminescence | activation, % at 11.2 µM | hit rate 1% among 650,000 | AID 1508602; in the data active means activation above about 4.9%;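 further: 0% = median of compound wells and 100% = cells with positive control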
Target sequence (Q8TDV0 whole entry, looked up): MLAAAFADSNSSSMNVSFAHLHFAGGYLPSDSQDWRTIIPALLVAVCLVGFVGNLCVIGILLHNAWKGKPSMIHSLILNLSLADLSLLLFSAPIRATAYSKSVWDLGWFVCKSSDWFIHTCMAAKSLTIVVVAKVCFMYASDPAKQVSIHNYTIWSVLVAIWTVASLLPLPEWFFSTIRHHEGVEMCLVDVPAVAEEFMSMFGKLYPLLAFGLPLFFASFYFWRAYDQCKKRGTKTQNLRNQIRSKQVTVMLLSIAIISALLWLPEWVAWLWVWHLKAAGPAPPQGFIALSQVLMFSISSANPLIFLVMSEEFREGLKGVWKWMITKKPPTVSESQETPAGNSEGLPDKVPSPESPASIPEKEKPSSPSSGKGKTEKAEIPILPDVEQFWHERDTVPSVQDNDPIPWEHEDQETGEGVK
FBW7 activator: activators of human E3 ligase FBW7. hit rate 0.13% among 650,000. AlphaScreen FBW7–phospho-cyclin E peptide binding, activator screen. normalized activity (activation), % at 26.1 µM. Q969H0. AID 1259310; in the data active means normalized activity above about 1.9%;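 further: purified mutant Fbw7 with reduced substrate affinity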
MITF primary: inhibitors of human MITF | hit rate 0.91% among 650,000 | O75030 | inhibition, % at 2.6 µM | AlphaScreen MITF homodimerization, bead proximity signal; in the data active means inhibition above about 50%;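 further: 0% = vehicle wells with protein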
Starred values were filed as active, the others as inactive. Compounds with a hit are over-represented: about 3.4% of the library has one in this group of screens.

What do the screens show for `NC(=O)c1ccccc1Nc1cc(NC(=O)Cc2ccc(F)cc2)ncc1Cl`?
TEAD-YAP block: 81.4*; GPR151 ag: 0.8; FBW7 activator: -0.4; MITF primary: 7.9

Results for COc1ccc(N(CCCN2C(=O)c3cccc4cccc(c34)C2=O)C(=O)c2cc(Cl)cc(Cl)c2)cc1 ?
TEAD-YAP block: 4.3; GPR151 ag: -1.1; FBW7 activator: -0.1; MITF primary: -1.6

Results for CCOC(=O)N1CCN(C(=O)N2c3ccccc3Sc3ccccc32)CC1 ?
TEAD-YAP block: 56.4*; GPR151 ag: 1.0; FBW7 activator: -0.2; MITF primary: -1.7

Results for Clc1nc(Cl)nc(Nc2ccccc2)n1 ?
TEAD-YAP block: 11.5; GPR151 ag: 1.4; FBW7 activator: 2.2*; MITF primary: 5.1

What do the screens show for `COc1ccc(OC)c(C2/C(=C(\O)c3ccc(C)cc3)C(=O)C(=O)N2c2nc3ccccc3s2)c1` (configuration not stated)?
TEAD-YAP block: -9.5; GPR151 ag: -1.0; FBW7 activator: -0.1; MITF primary: -3.7

Results for Cc1cc(C)c(CN2CCc3nnc(CCNC(=O)COc4ccccc4)n3CC2)cc1C ?
TEAD-YAP block: 0.4; GPR151 ag: -0.7; FBW7 activator: 0.1; MITF primary: 0.3

Results for CCc1ccc(CNC(=O)Cc2ccc(NC(=O)C3=C(C)OCCS3)cc2)cc1 ?
TEAD-YAP block: 35.3*; GPR151 ag: 1.4; FBW7 activator: 0.0; MITF primary: 3.5

Results for O=C(NCc1cccc(C(F)(F)F)c1)c1cccc(Nc2ccc(N3CCOCC3)cc2)n1 ?
TEAD-YAP block: 62.3*; GPR151 ag: 3.9; FBW7 activator: 0.2; MITF primary: 16.3

How did COc1ccc(N(CC(=O)N2CCN(c3ccccc3)CC2)S(C)(=O)=O)c(OC)c1 do in these assays?
TEAD-YAP block: -3.1; GPR151 ag: 0.7; FBW7 activator: -0.1; MITF primary: 6.0

Results for CCc1cccc(NS(=O)(=O)c2ccc3c(c2)n(C)c(=O)n3C)c1 ?
TEAD-YAP block: 24.9; GPR151 ag: 1.1; FBW7 activator: 0.3; MITF primary: 3.4

Results for COCc1nnc(NC(=O)c2cc([N+](=O)[O-])ccc2Cl)s1 ?
TEAD-YAP block: 6.3; GPR151 ag: 0.2; FBW7 activator: -0.1; MITF primary: 1.5

What do the screens show for `COc1cccc(/C=N/NC(=O)c2cc(Br)ccc2OC(C)C)c1O`?
TEAD-YAP block: 78.5*; GPR151 ag: -1.5; FBW7 activator: 0.0; MITF primary: 13.6

What do the screens show for `C=CCOc1cccc(/C=C2\SC(N)=NC2=O)c1`?
TEAD-YAP block: 3.8; GPR151 ag: 1.0; FBW7 activator: 0.0; MITF primary: -11.5

What do the screens show for `NC(=O)c1ccc(NC(=O)CN2CCN(c3cccc(Cl)c3)CC2)cc1`?
TEAD-YAP block: 21.9; GPR151 ag: 0.6; FBW7 activator: 0.5; MITF primary: 13.2

Results for Fc1ccc(-c2cnc(Nc3ccc(N4CCOCC4)cc3)c3nccn23)cc1 ?
TEAD-YAP block: 2.9; GPR151 ag: 0.6; FBW7 activator: 0.0; MITF primary: 2.7

What do the screens show for `N#Cc1sc(NC(=O)c2cccc(Br)c2)nc1Cl`?
TEAD-YAP block: 64.2*; GPR151 ag: -9.4; FBW7 activator: 0.2; MITF primary: 6.0

How did COc1ccc(NC(=O)C2(N(Cc3ccccc3)C(=O)Cc3nc(N)n[nH]3)CCCCC2)cc1 do in these assays?
TEAD-YAP block: -5.7; GPR151 ag: -1.8; FBW7 activator: -0.4; MITF primary: 21.5

How did CC(=O)N/C(=N\c1nc(C)cc(C)n1)Nc1ccc2ccccc2c1 do in these assays?
TEAD-YAP block: 52.1*; GPR151 ag: 0.5; FBW7 activator: 0.0; MITF primary: -4.8

How did COc1ccc(C(=O)Nn2c(SCc3cccc([N+](=O)[O-])c3)nc3ccccc3c2=O)cc1 do in these assays?
TEAD-YAP block: 71.6*; GPR151 ag: 0.3; FBW7 activator: -0.1; MITF primary: 1.1

Results for Nc1c(S(=O)(=O)c2ccc(F)cc2)c2nc3ccccc3nc2n1CC1CCCO1 (configuration not stated) ?
TEAD-YAP block: 9.0; GPR151 ag: 0.1; FBW7 activator: 0.0; MITF primary: 4.8

Results for N#Cc1ccc(C(=O)Nc2ccc(Br)cc2)c(F)c1 ?
TEAD-YAP block: -50.9; GPR151 ag: 0.8; FBW7 activator: 0.1; MITF primary: 6.3

How did CC1=NN(C(N)=S)C(=O)C1N=Nc1ccccc1O (configuration not stated) do in these assays?
TEAD-YAP block: -15.8; GPR151 ag: -0.1; FBW7 activator: -2.5; MITF primary: 58.0*

What do the screens show for `Cc1ccc(NC(=O)CSc2nc3ccccc3c(=O)n2NC(=O)c2ccc(F)cc2)cc1`?
TEAD-YAP block: 41.3*; GPR151 ag: -3.5; FBW7 activator: 0.6; MITF primary: 6.7

How did CCOc1ccccc1NC(=O)c1c(NC(=O)c2ccco2)sc2c1CCCCC2 do in these assays?
TEAD-YAP block: 1.9; GPR151 ag: -0.4; FBW7 activator: 0.3; MITF primary: 7.0

How did Cc1nc(NCCCO)c2c(-c3cccs3)csc2n1 do in these assays?
TEAD-YAP block: 32.1*; GPR151 ag: 0.7; FBW7 activator: 0.4; MITF primary: 4.0

What do the screens show for `Cn1cccc1/C=N/NC(=O)c1nc(N)n[nH]1`?
TEAD-YAP block: -14.2; GPR151 ag: -1.2; FBW7 activator: -0.4; MITF primary: -3.0

What do the screens show for `CCN(CC)S(=O)(=O)c1ccc(N2CCCC2)c(NC(=O)c2cccnc2SC)c1`?
TEAD-YAP block: 0.3; GPR151 ag: 1.5; FBW7 activator: 0.2; MITF primary: 7.4

How did CC(=O)c1ccc(NC(=S)Nc2ccc(F)cc2)cc1 do in these assays?
TEAD-YAP block: -17.8; GPR151 ag: 0.3; FBW7 activator: 0.3; MITF primary: 18.8

How did CSc1ccc(CN2CCN(S(C)(=O)=O)CC2)cc1 do in these assays?
TEAD-YAP block: 47.4*; GPR151 ag: -1.0; FBW7 activator: 0.1; MITF primary: -5.4

What do the screens show for `CCN(CC)S(=O)(=O)c1nc2nc(C)cc(C)n2n1`?
TEAD-YAP block: -0.9; GPR151 ag: 1.4; FBW7 activator: -0.1; MITF primary: -3.1

Results for Cc1ccc(/C=C2\SC(=S)N(CCCC(=O)O)C2=O)o1 ?
TEAD-YAP block: 52.7*; GPR151 ag: 0.3; FBW7 activator: -0.2; MITF primary: 30.6

How did CC[n+]1c(I)ccc2cc(OC)ccc21 do in these assays?
TEAD-YAP block: -1.5; GPR151 ag: 1.7; FBW7 activator: -0.2; MITF primary: -1.3

What do the screens show for `CCOc1ccc(S(=O)(=O)Nc2cc3c(C(=O)OCc4ccccc4)c(C)oc3c3ccccc23)cc1`?
TEAD-YAP block: -0.9; GPR151 ag: 1.2; FBW7 activator: -0.1; MITF primary: -1.8

How did O=C1c2cccnc2C(=O)N1c1ccc(Oc2ccccc2)cc1 do in these assays?
TEAD-YAP block: -28.6; GPR151 ag: 0.5; FBW7 activator: -0.1; MITF primary: 20.9

How did Cc1cccc(NC(=O)C2COc3ccccc3O2)n1 (configuration not stated) do in these assays?
TEAD-YAP block: -29.7; GPR151 ag: 1.4; FBW7 activator: -0.1; MITF primary: 6.7

Screens (PubChem)
